Experimental data from PubChem BioAssay (NCI).
Compounds without any hit were thinned out: in the full panel of roughly 83,000, 20% have a hit.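 Step 1: grow cells in 96-well plates. Step 2: add test compound at a single concentration. Step 3: incubate 48 h. Step 4: record percent growth.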 Activity calls are given as the source filed them. How the source made its calls: active means growth percent below 10; inactive means the rest.

How the values were obtained:
Assay in all cases: NCI-60 one-dose screen, 48 h (100 = growth as untreated, 0 = no growth, -100 = all killed)
Conditions in all cases: 10 µM unless noted
[1] = system: SK-MEL-2 melanoma
[2] = system: EKVX NSCLC
[3] = system: SN12C renal
[4] = system: UO-31 renal
[5] = system: TK-10 renal
[6] = system: ACHN renal
[7] = system: CAKI-1 renal
[8] = system: A498 renal
[9] = system: CCRF-CEM leukemia
[10] = system: MOLT-4 leukemia
[11] = system: SR leukemia
[12] = system: RPMI-8226 leukemia
[13] = system: OVCAR-8 ovarian
[14] = system: OVCAR-5 ovarian
[15] = system: OVCAR-4 ovarian
[16] = system: SK-OV-3 ovarian
[17] = system: IGROV1 ovarian
[18] = system: OVCAR-3 ovarian
[19] = system: NCI/ADR-RES ovarian
[20] = system: HS 578T breast

Measured: growth

COc1ccc(-c2n[nH]c(=O)c3nc(NC(=S)Nc4ccc(Oc5ccccc5)cc4)sc23)cc1
inactive: [1] 98.6% | [2] 106% | [3] 100% | [4] 77.1% | [5] 92.8% | [6] 105% | [7] 87.3% | [8] 80.4% | [9] 81.2% | [10] 96.9% | [11] 81.6% | [12] 82.8% | [13] 86.5% | [14] 104% | [15] 95% | [16] 94.9% | [17] 104% | [18] 105% | [19] 108%

CC(C)(C)c1cc(Cl)c(O)c(CNCCO)c1
inactive: [1] 113% | [2] 101% | [3] 109% | [4] 99.7% | [5] 105% | [6] 110% | [7] 94.1% | [8] 89.4% | [9] 110% | [10] 115% | [11] 103% | [12] 113% | [13] 110% | [14] 112% | [15] 104% | [16] 110% | [18] 111% | [20] 82.7% | [19] 109%

CCN1C(=O)N(CC)C2C1NN=c1s/c(=C3\C(=O)N(CC(C)C)c4ccccc43)c(=O)n12 (configuration not stated)
active: [8] 9.64% | [13] 9.28% | [18] 5.65% | [19] 5.71%
inactive: [1] 56% | [2] 53.7% | [3] 27.5% | [4] 32.1% | [5] 70.2% | [6] 31% | [7] 31.6% | [9] 11.6% | [10] 19.6% | [11] 17.7% | [12] 17.5% | [14] 30.3% | [15] 44.6% | [16] 45.1% | [20] 18%

COC1=C(C)C(=O)N2[C@@H]1[C@H](c1ccccc1)OC21C=CC(=O)C=C1
active: [3] 0.448% | [4] -42.9% | [6] -29.3% | [7] -59.6% | [9] -19.7% | [10] -4.79% | [11] 2.4% | [12] -20.7% | [14] -56.1% | [17] -20.7% | [18] -4.05%
inactive: [1] 11.1% | [2] 70.3% | [5] 20.8% | [8] 92.7% | [13] 19.4% | [15] 33.4% | [16] 112% | [19] 20.1%

Clc1c(Cl)[n+](Cc2ccc3ccccc3c2)cn1Cc1ccc2ccccc2c1
inactive: [2] 38.7% | [3] 28.1% | [4] 70.7% | [6] 84.7% | [7] 89.7% | [8] 54.7% | [14] 54.9% | [16] 19% | [19] 97.8%
active: [1] -55% | [5] -63% | [9] 6.14% | [10] -0.428% | [11] -55.6% | [12] -43% | [13] -10.7% | [15] -3.18% | [17] -20.3% | [18] -21.8%

Cc1ccc2nc(/C(C#N)=C(/CCCO)NC(Cc3ccccc3)C(=O)OCc3ccccc3)[nH]c(=O)c2c1 (configuration not stated)
inactive: [1] 96.8% | [2] 95.6% | [3] 103% | [4] 112% | [5] 126% | [6] 107% | [7] 90.2% | [8] 210% | [9] 164% | [10] 112% | [11] 92.3% | [12] 114% | [13] 120% | [14] 89.2% | [15] 125% | [16] 106% | [17] 127% | [18] 110% | [19] 32.6%

CCCCNC(=O)c1cc([N+](=O)[O-])cc(C2CCCCC2)c1O
inactive: [1] 19.5% | [2] 33.6% | [3] 31.9% | [4] 24.8% | [5] 49.1% | [6] 61.5% | [7] 35.3% | [8] 21.5% | [9] 36.5% | [10] 27.1% | [11] 84.1% | [12] 17% | [13] 43.9% | [14] 78.6% | [15] 14.3% | [16] 40.3% | [18] 23.1% | [20] 48.3% | [19] 49.6%

CCCCNC(=O)Oc1ccc(/C(=C(/C)Cc2ccc(OC)cc2)c2ccc(OCCN3CCCCC3)cc2)cc1
active: [11] -40.5%
inactive: [1] 113% | [2] 76.3% | [3] 73.9% | [4] 51% | [5] 84.4% | [6] 91.3% | [7] 83.6% | [8] 96.3% | [9] 42.8% | [10] 33.6% | [12] 32.3% | [13] 84.7% | [14] 84.5% | [15] 69.3% | [16] 95.5% | [18] 77.1% | [20] 72.9% | [19] 81.9%
